Hit rate of the full screen: of about 2,400 compounds, about 580 (24%) were called active. These entries were drawn from the full list. A number with no mark means an inactive call.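 Rule for the calls: active = activity change at or above the mean plus 3 SD of buffer wells without dofetilide, per plate; inactive = the rest.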
Each compound was assayed against Potassium voltage-gated channel subfamily KQT member 2 (Rattus norvegicus) (UniProt O88943) (assay: KCNQ2 potentiation in CHO cells – cell-based, FluxOR thallium flux, counter-screen for hERG block protector project, confirmation (AID 1942;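 note: normalized value minus buffer-control mean plus three SD of buffer wells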)). Details: FluxOR thallium flux fluorescence, at 10 µM, active compounds read high.
Sequence of Potassium voltage-gated channel subfamily KQT member 2 (Rattus norvegicus) (O88943 whole entry, looked up): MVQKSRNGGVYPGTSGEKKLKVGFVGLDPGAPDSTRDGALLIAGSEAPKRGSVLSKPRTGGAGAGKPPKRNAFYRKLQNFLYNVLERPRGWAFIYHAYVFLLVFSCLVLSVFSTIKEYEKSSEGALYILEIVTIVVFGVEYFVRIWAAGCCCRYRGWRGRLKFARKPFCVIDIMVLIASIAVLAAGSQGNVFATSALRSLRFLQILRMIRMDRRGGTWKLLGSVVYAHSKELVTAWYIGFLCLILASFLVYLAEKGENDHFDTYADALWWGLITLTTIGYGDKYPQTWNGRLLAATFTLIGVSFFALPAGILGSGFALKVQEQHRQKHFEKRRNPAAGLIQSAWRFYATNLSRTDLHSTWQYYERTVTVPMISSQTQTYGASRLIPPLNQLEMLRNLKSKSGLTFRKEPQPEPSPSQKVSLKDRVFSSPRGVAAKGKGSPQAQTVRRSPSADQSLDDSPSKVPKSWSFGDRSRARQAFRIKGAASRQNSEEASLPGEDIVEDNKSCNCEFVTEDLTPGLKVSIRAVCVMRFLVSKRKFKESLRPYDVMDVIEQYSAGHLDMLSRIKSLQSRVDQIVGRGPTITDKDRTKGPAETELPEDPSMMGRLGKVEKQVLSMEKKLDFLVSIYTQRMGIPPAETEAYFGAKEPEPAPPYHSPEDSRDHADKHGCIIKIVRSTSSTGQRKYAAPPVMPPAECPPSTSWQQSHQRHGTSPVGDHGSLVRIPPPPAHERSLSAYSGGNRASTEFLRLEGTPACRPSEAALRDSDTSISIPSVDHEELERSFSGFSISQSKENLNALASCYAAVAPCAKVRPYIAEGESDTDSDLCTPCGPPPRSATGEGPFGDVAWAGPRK

Compound	activity change, less the hit threshold
O=C1c2nc3cc(-c4ccco4)[nH]n3c(=O)c2CN1Cc1ccccc1	-13.6%
CC(C)NC(=S)NNc1nc2ccccc2s1	-19.4%
CN1CCN(C(=S)NC(=O)c2ccc(C(C)(C)C)cc2)CC1	-16.2%
CC(C)COn1c(=S)[nH]c2ccccc2c1=O	11.1% (active)
CCCN(CCC)C(=S)NC(=O)c1ccc(-c2ccccc2)cc1	91.4% (active)
O=c1c2ccc(Cl)cc2nc(-c2cccc(C(F)(F)F)c2)n1O	118% (active)
O=C(CCc1ccccc1)Nc1nccs1	-23.4%
CCCn1c(CC)nc([N+](=O)[O-])c1S(=O)(=O)c1ccccc1	-4.3%
Oc1c(N=NC(=S)Nc2ccccc2F)c2ccccc2n1Cc1ccc(F)cc1	2.8% (active)
CCOC(=O)Cc1csc(NC(=S)NC(=O)c2ccccc2Br)n1	9.2% (active)
CCCCC1C2=C(CCCC2=O)OC2=C1C(=O)CCC2	-25.6%
O=C(NC(=S)N1CCN(c2ccc(Cl)cc2[N+](=O)[O-])CC1)c1cccs1	2.3% (active)
Cc1cc(C)c(S(=O)(=O)NCc2ccccn2)c(C)c1	-18.8%
Cc1ccc2oc3c(c(=O)c2c1)C(c1cccs1)N(CCCN(C)C)C3=O (centres undefined)	7.1% (active)
COc1ccc(S(=O)(=O)Nc2cccc(-n3cnnn3)c2)cc1	-11.2%
CCOc1ccc(NC(=O)c2ccc(NC(=O)CSc3nc4ccccc4c(=O)[nH]3)cc2)cc1	-13.5%
CCOC(=O)c1c(NS(=O)(=O)Cc2ccccc2)sc2c1CCCC2	32.5% (active)
CC(=O)NC(CSC(CC(=O)c1ccco1)c1ccc(C)cc1)C(=O)O (centres undefined)	-4.9%
O=C(O)CCCCn1c(SCc2ccccc2Cl)nc2ccsc2c1=O	-5.9%
Cc1onc(C(=O)N2CCC(C(N)=O)CC2)c1-c1ccccc1Cl	-22.2%
O=C(NC(=S)Nc1ccccc1)c1csnn1	81.6% (active)
Cc1ccc([N+](=O)[O-])c2c1C(N1CC(C)OC(C)C1)C(C)(C)O2 (centres undefined)	-14.4%
O=C(Nc1nnc(SCC(=O)N2CCCCC2)s1)C1CCCCC1	-14.2%
COc1ccc(N2CCN(C(=S)NC(=O)c3cccs3)CC2)c([N+](=O)[O-])c1	-6.4%
O=C(COc1ccc2c3c(c(=O)oc2c1)CCC3)NCC1CCC(C(=O)O)CC1 (centres undefined)	-17.1%

Compound	activity change, less the hit threshold
O=[N+]([O-])c1cc(F)c2cccnc2c1O	6.4% (active)
CCOC(=O)c1sc2nc(N3CCOCC3)c3c(c2c1N)CCN(Cc1ccccc1)C3	0.1% (active)
O=C(NCC1CCCCC1)c1cccnc1Cl	-17.7%
O=C(CN1CCN(c2ccccc2O)CC1)NC(=O)NCc1ccco1	-18.7%
Fc1ccc2nc(Nc3nc4c(F)cc(F)cc4s3)sc2c1	-10.7%
O=c1c2ccccc2nc(-c2cccc(Cl)c2)n1O	28.8% (active)
Cc1cc(C(=O)NCc2ccc(S(N)(=O)=O)cc2)ccc1[N+](=O)[O-]	-13.6%
COc1ccc(C(=O)CC(=O)C(=O)Nc2ccccc2Cl)cc1	44.4% (active)
O=C1NC(=O)/C(=C/c2cc3c(cc2Br)OCO3)S1	-28.6%
COc1ccc2nc(/N=C/c3c(C)[nH]n(-c4ccc(C)cc4)c3=O)sc2c1	103% (active)
Cc1oc2ccc(OCc3ccc(Cl)cc3)cc2c1C(=O)O	-3.6%
S=C(NCc1ccccc1)NCc1ccccc1Cl	-23.7%
CCN(CC)C(=O)CN1C(=O)c2cccc3cccc(c23)C1=O	-24.8%
O=C(NC(=S)Nc1nc(-c2ccccc2)cs1)c1ccco1	-0.7%
O=C(NC(=S)Nc1nc2ccccc2s1)c1ccco1	40.4% (active)
COc1ccc(C(=O)NNC(=O)CSc2nnc(COc3ccccc3)n2C)cc1	-15.5%
Cc1nn(-c2ccccc2)c(C)c1S(=O)(=O)O	-13.9%
Cc1ccc(C(=C2C3C=CC2C2C(=O)NC(=O)C32)c2ccc(C)cc2)cc1 (centres undefined)	-17.1%
O=[N+]([O-])C1=CC=C2C(=NC3(CCCCC3)N2O)C1=NC1CCCCC1	-27.4%
S=c1[nH]c(-c2cccs2)cn1-c1ccccc1	-6.4%
CC(C)CC(=O)Nc1nc(=S)ss1	-15.9%
Cc1ccc2cc(CN(CCCN(C)C)C(=S)NCc3ccccc3)c(=O)[nH]c2c1C	-23.9%
O=C(CSc1nnc(NC(=O)c2ccc(S(=O)(=O)N3CCOCC3)cc2)s1)Nc1ccccc1C(F)(F)F	-15.6%
Cc1ccccc1C(=O)NC(=S)Nc1sc2c(c1C#N)CCC(C)C2 (centres undefined)	-29%
COc1nccnc1NS(=O)(=O)c1ccc(NC(=S)NC(=O)c2ccccc2F)cc1	-13.5%

Compound	activity change, less the hit threshold
COc1ccc(Cc2c(O)nc(SCC(C)C)[nH]c2=O)cc1	-20.7%
Cc1ccccc1-n1c(SCC(=O)N(C)C2CCS(=O)(=O)C2)nnc1-c1ccncc1 (centres undefined)	-7.7%
Nc1nc(Br)c2c(F)cccc2c1-c1ccc(Cl)cc1	-21.1%
Cc1oc(/N=C/c2ccc(F)cc2)c(C#N)c1C	-16.1%
Cc1ccc(NC(=O)CCc2nc3sc4c(c3c(=O)[nH]2)CCCC4)c(Br)c1	-14.8%
CC(=O)/C=C1/C(=O)Nc2ccccc21	-27.4%
C/C(CC(=O)Nc1ccccn1)=N\NC(=O)C(=O)Nc1cccc(Cl)c1C	1.1% (active)
COc1ccc(N(C(=O)c2ccco2)S(=O)(=O)c2cccs2)cc1	-19.4%
COc1ccc2nc(N=Nc3c(O)ccc4ccccc34)sc2c1	-4.3%
Cn1nc(C(=O)Nc2ccc3c(c2)OCO3)c2ccccc2c1=O	-16.1%
NC(=O)Cn1c2[n+](c3ccccc31)CC(O)CS2 (centres undefined)	-19.2%
Cc1cc([N+](=O)[O-])c(C)cc1-c1ccc(/C=N/NC(=O)Cn2nnnc2N)o1	-10%
CCN1CCN(CCNC(=O)CCCn2nc(C)c3c(C)n(-c4ccc(C)cc4)nc3c2=O)CC1	-21%
Cc1ccc(Cc2c[nH]c(=S)s2)cc1	52.8% (active)
Cc1ccc2[nH]c(=O)c(C(c3nnnn3C3CCCC3)N3CCCc4ccccc43)cc2c1 (centres undefined)	13.3% (active)
CSc1nc(-c2ccccc2)[nH]c(=S)c1C(C)=O	72.6% (active)
COc1cc(CNn2nnnc2N)ccc1OCC(=O)NC(C)(C)C	-20%
COCCCn1c(=S)[nH]c2sc3c(c2c1=O)CCCC3	40.5% (active)
COc1ccc(N(CC(=O)N2CCN(Cc3ccccc3)CC2)S(C)(=O)=O)cc1OC	-16.5%
Cc1cc(C)cc(NC(=O)CSc2nnc(CN3CCOCC3)n2C)c1	27.2% (active)
CCOC(=O)C1=C(O)c2ccccc2C(=O)/C1=C\c1ccc(CC)cc1	-1.8%
COc1ccc(NC(=O)C(=O)NNC(=O)C(C)Oc2ccc(Cl)cc2Cl)cc1 (centres undefined)	32.6% (active)
COc1ccc(C(=O)NC2CC3CCCC(C2)N3Cc2ccccc2)cc1 (centres undefined)	-27.5%
COc1cc(C(=O)NCc2ccc(-c3nc4ccccc4o3)cc2)cc(OC)c1OC	-13.9%
CCOC(=O)c1sc(NN=C(C(=O)OC)C(=O)OC)c(C(=O)OCC)c1C	-9.1%

Compound	activity change, less the hit threshold
COc1ccc(NC(=O)C2CC3CCC2C3)c(OC)c1 (centres undefined)	15.8% (active)
CC1=Nc2ccc(C)cc2/C1=C/c1c(N)n2c(S(=O)(=O)C(C)C)nsc2nc1=O	-27%
CN(C)/C=C/C(=O)c1ccc(Cl)cc1Cl	-15.1%
COc1ccc(CS(=O)(=O)CC2(O)CCN(C(=O)c3cccc(C(F)(F)F)c3)CC2)cc1	-25.4%
CC(C)(C)c1ccc(Cn2nc(CC(=O)O)c3ccccc3c2=O)cc1	-4.4%
O=C(NC(=S)Nc1cccc(Cl)c1N1CCOCC1)c1cccs1	-17%
CCOC(=O)c1sc2nc(C)nc(SCC(=O)N(C)C3CCS(=O)(=O)C3)c2c1C (centres undefined)	-0.6%
COc1ccc(/C=C/c2cc(=O)c3cc(Cl)ccc3o2)cc1	-18.8%
COC(=O)CNC(=S)NC(=O)c1ccc(C(C)(C)C)cc1	-13%
CCOC(=O)c1sc(=S)n2c1[nH]c(=O)c1ccc(C(=O)OC)cc12	79.4% (active)
CC(=O)OCC1O[C@@H](O[C@@H]2C[C@H]3C(C)(C)[C@H](OC(C)=O)CC[C@]3(C)[C@H]3CC[C@]45C[C@]4(CC[C@H]5[C@@H](C)C[C@@H](O)[C@H](O)C(C)(C)O)[C@@]32C)[C@H](O)[C@@H](O)[C@@H]1O (some centres undefined)	1% (active)
Cc1nn(C(=O)CNC(=O)c2ccccc2)c(C)c1C	17.2% (active)
COc1ccc(CNC(=O)C(=O)c2cn(CC(=O)N3CCCC3)c3ccccc23)cc1	-11.5%
COc1cccc(C(=O)NNC(=O)C(=O)Nc2ccc(OC)cc2OC)c1	29.6% (active)
CSc1nc2ccc(S(=O)(=O)N3CCc4ccccc43)cc2s1	-21.8%
Cn1cc([N+](=O)[O-])c(C(=O)N/N=C\c2c[nH]c3ccccc23)n1	-15.5%
C/C=C(\C)CN1CCN(c2cccc(C)c2C)CC1	-16.9%
CCC1(C(=O)O)NC(c2cc(OC)ccc2O)C2C(=O)N(Cc3ccccc3)C(=O)C21 (centres undefined)	-9.2%
Cc1cc(C(=O)N/N=C/c2ccc(O)c([N+](=O)[O-])c2)n[nH]1	-19.6%
COc1cc(CCC(=O)NNC(=O)c2ccc(C)cc2)cc(OC)c1OC	-8.9%
Cc1ccc2c(CN3CCOCC3)cc(=O)oc2c1	-5.1%
Cc1ccc(F)cc1CNC(=O)C1CCC(=O)N(C2CC2)C1 (centres undefined)	-13.7%
CCCNC(=O)CN1C(=O)NC(Cc2c[nH]c3ccccc23)C1=O (centres undefined)	-17.5%
Brc1ccc(-c2noc(CCc3ccccc3)n2)cc1	-24.9%

Reference: PubChem BioAssay AID1942 (Johns Hopkins Ion Channel Center, 2009)
